Reference: the supplement of paper PMC10849652
The full data set covers some 8,800 targets. This sample favours those with a hit. About 0.5% of all pairs of compound and target were hits. Unmarked numbers belong to inactive results.

Assays:
Assay in all cases: log2 fold change, soluble protein after heating vs DMSO (PISA); higher = thermal stabilisation; K562 lysate, 10 uM; active = over 0.2 and 3.5 SD of the protein, either way, in both replicates (recomputed)
alvocidib = compound: CN1CC[C@H](c2c(O)cc(O)c3c(=O)cc(-c4ccccc4Cl)oc23)[C@H](O)C1 [alvocidib]
Method in brief: (§1)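 To prepare the extract, K562 pellets were dounce-homogenised in PBS pH 7.4 with 1 mM MgCl2, giving crude material at 1 mg/mL protein. This was treated with 10 μM compound for 30 min, then heated in aliquots for 3 min over 48°C-58°C before pooling and addition of NP-40 to 0.5% at 4°C. Centrifugation at 21,000xg for 90 min left soluble protein in the supernatant, which TMTpro 16plex LC-MS/MS quantified with equalised channel sums. Results are log-two fold changes in thermal stability compared with solvent controls, from duplicates.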

Tubastatin A = compound: CN1CCc2c(c3ccccc3n2Cc2ccc(C(=O)NO)cc2)C1 [Tubastatin A]
Method in brief: as §1

[1] = compound: CNC(=O)C1=CC=CC=C1NC2=NC(=NC=C2Cl)NC3=C(C=C(C=C3)N4CCOCC4)OC
Method in brief: as §1

defactinib = compound: CNC(=O)c1ccc(Nc2ncc(C(F)(F)F)c(NCc3nccnc3N(C)S(C)(=O)=O)n2)cc1 [defactinib]
Method in brief: as §1

[2] = compound: CNc1nc(-c2ccc3c(N)n[nH]c3c2)cc(N2C[C@@H](C(=O)NC3CCCCC3)CC[C@H]2C)n1
Method in brief: as §1

encorafenib = compound: COC(=O)N[C@@H](C)CNc1nccc(-c2cn(C(C)C)nc2-c2cc(Cl)cc(NS(C)(=O)=O)c2F)n1 [encorafenib]
Method in brief: as §1

[3] = compound: COC(=O)[C@H](CCSC)NC(=O)C1=C(C=C(C=C1)NC[C@H](CS)N)C2=CC=CC=C2
Method in brief: as §1

alisertib = compound: COc1cc(Nc2ncc3c(n2)-c2ccc(Cl)cc2C(c2c(F)cccc2OC)=NC3)ccc1C(=O)O [alisertib]
Method in brief: as §1

[4] = compound: COc1cc2nc(-c3cc(F)ccc3O)nc(N[C@@H]3CNC[C@H]3C(C)(C)O)c2cc1OC
Method in brief: as §1

gefitinib = compound: COc1cc2ncnc(Nc3ccc(F)c(Cl)c3)c2cc1OCCCN1CCOCC1 [gefitinib]
Method in brief: as §1

lapatinib = compound: CS(=O)(=O)CCNCc1ccc(-c2ccc3ncnc(Nc4ccc(OCc5cccc(F)c5)c(Cl)c4)c3c2)o1 [lapatinib]
Method in brief: as §1

pictilisib = compound: CS(=O)(=O)N1CCN(Cc2cc3nc(-c4cccc5[nH]ncc45)nc(N4CCOCC4)c3s2)CC1 [pictilisib]
Method in brief: as §1

crizotinib = compound: C[C@@H](Oc1cc(-c2cnn(C3CCNCC3)c2)cnc1N)c1c(Cl)ccc(F)c1Cl [crizotinib]
Method in brief: as §1

[5] = compound: C[C@H](C1=CC=C(C=C1)C(=O)NC2=C3C=CNC3=NC=C2)N
Method in brief: as §1

duvelisib = compound: C[C@H](Nc1ncnc2nc[nH]c12)c1cc2cccc(Cl)c2c(=O)n1-c1ccccc1 [duvelisib]
Method in brief: as §1

gandotinib = compound: Cc1cc(Nc2cc(CN3CCOCC3)c3nc(C)c(Cc4ccc(Cl)cc4F)n3n2)n[nH]1 [gandotinib]
Method in brief: as §1

tozasertib = compound: Cc1cc(Nc2cc(N3CCN(C)CC3)nc(Sc3ccc(NC(=O)C4CC4)cc3)n2)n[nH]1 [tozasertib]
Method in brief: as §1

doramapimod = compound: Cc1ccc(-n2nc(C(C)(C)C)cc2NC(=O)Nc2ccc(OCCN3CCOCC3)c3ccccc23)cc1 [doramapimod]
Method in brief: as §1

bafetinib = compound: Cc1ccc(NC(=O)c2ccc(CN3CC[C@H](N(C)C)C3)c(C(F)(F)F)c2)cc1Nc1nccc(-c2cncnc2)n1 [bafetinib]
Method in brief: as §1

[6] = compound: Cc1cccc(CC(=O)N2CCc3c2ccc(-c2cn(C)c4ncnc(N)c24)c3F)n1
Method in brief: as §1

Sequence of UniProt P51570 (P51570 whole entry, looked up): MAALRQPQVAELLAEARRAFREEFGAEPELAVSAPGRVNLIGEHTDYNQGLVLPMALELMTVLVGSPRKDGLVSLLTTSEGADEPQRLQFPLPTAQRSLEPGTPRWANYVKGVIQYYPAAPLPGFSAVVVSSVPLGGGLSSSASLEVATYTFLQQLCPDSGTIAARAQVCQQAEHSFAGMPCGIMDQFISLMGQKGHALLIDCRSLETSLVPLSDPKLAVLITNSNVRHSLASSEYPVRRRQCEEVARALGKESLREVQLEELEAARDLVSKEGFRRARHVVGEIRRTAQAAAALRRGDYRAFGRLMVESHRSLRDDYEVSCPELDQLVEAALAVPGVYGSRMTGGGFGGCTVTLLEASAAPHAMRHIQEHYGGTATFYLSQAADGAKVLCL
Sequence of UniProt Q8NCA5 (Q8NCA5 whole entry, looked up): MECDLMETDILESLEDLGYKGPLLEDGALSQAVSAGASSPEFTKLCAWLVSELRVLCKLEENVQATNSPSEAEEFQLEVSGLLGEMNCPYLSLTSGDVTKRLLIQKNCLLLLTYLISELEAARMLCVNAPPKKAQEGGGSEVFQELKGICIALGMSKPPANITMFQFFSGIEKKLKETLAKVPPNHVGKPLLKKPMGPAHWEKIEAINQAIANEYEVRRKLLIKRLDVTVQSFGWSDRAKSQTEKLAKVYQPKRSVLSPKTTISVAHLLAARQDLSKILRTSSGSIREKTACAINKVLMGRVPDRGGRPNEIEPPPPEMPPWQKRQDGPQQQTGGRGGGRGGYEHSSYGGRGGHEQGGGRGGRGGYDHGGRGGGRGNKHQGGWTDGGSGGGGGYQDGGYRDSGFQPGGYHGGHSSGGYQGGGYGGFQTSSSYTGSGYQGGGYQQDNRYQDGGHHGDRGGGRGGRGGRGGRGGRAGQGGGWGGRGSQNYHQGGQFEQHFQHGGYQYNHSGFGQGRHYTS
Sequence of UniProt Q9NSD9 (Q9NSD9 whole entry, looked up): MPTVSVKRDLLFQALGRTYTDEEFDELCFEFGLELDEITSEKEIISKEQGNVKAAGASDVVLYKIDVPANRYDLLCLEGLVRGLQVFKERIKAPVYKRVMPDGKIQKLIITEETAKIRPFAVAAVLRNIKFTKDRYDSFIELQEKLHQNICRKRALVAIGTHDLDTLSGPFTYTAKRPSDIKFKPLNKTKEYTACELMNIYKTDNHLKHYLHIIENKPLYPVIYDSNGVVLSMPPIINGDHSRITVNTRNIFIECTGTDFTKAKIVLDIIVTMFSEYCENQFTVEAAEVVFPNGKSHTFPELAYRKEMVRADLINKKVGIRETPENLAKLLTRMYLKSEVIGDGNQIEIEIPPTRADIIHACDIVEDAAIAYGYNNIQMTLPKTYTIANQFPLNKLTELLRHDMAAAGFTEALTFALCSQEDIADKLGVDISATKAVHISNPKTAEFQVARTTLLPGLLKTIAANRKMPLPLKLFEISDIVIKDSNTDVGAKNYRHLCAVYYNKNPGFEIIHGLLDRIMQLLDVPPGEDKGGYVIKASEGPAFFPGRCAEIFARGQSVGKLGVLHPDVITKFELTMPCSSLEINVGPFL
Sequence of UniProt Q8IV48 (Q8IV48 whole entry, looked up): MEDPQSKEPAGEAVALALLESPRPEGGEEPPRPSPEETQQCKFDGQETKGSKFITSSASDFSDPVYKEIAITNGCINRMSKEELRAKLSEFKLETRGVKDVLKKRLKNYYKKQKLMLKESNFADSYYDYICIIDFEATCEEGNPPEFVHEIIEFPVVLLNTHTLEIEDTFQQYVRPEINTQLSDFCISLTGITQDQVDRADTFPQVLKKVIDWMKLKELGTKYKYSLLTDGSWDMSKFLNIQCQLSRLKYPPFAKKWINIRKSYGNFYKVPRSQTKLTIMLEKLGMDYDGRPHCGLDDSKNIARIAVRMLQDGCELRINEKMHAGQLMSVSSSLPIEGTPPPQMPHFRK
Sequence of UniProt Q13011 (Q13011 whole entry, looked up): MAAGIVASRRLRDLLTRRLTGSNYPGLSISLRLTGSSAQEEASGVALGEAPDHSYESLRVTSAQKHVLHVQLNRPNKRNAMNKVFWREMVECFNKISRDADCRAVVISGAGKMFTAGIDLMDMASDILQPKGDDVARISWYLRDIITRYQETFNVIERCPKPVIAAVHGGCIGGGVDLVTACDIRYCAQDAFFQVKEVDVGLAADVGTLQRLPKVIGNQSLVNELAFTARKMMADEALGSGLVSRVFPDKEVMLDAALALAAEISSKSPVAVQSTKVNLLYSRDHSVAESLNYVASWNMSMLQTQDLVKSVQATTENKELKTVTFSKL
Sequence of UniProt Q9BPY3 (Q9BPY3 whole entry, looked up): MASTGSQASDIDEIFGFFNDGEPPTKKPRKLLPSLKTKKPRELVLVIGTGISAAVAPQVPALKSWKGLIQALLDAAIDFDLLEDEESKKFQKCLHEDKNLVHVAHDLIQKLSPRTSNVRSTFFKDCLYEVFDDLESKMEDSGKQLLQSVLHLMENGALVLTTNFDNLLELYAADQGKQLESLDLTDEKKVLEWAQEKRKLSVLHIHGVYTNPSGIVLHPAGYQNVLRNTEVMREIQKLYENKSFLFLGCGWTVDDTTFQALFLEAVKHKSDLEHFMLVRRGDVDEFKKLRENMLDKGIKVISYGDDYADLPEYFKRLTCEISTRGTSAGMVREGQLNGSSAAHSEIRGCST
Sequence of UniProt Q92562 (Q92562 whole entry, looked up): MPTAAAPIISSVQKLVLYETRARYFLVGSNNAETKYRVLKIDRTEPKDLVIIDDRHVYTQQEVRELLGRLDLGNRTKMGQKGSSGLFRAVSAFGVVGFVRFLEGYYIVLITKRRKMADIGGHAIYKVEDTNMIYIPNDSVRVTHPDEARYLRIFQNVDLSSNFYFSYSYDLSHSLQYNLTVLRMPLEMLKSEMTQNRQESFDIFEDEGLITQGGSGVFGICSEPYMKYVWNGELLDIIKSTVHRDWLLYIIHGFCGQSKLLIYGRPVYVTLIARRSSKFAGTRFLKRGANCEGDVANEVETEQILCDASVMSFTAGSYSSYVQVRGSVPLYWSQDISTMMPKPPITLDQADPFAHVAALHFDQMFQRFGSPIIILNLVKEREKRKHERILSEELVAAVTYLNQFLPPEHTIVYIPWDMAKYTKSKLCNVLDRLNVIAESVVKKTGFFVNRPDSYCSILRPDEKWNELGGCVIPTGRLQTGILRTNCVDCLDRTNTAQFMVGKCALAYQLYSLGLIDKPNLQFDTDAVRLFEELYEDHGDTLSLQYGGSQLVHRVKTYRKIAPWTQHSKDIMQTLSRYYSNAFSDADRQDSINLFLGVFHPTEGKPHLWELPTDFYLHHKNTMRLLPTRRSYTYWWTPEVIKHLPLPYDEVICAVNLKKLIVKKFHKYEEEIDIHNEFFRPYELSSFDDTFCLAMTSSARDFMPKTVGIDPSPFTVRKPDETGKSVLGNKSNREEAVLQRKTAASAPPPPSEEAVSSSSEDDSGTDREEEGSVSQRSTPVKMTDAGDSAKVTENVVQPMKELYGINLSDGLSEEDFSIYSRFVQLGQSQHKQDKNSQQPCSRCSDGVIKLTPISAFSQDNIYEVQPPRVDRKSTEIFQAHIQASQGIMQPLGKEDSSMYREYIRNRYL
Sequence of UniProt O75477 (O75477 whole entry, looked up): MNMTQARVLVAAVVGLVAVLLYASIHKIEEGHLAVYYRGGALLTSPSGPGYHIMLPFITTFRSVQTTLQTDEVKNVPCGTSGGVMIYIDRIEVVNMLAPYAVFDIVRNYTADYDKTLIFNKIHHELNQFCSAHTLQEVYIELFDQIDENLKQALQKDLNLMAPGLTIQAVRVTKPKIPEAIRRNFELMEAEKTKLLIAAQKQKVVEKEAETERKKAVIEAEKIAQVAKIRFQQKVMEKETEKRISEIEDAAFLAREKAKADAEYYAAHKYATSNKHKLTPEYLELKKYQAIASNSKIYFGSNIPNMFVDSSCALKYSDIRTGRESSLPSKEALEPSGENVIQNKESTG
Sequence of UniProt Q9UPW0 (Q9UPW0 whole entry, looked up): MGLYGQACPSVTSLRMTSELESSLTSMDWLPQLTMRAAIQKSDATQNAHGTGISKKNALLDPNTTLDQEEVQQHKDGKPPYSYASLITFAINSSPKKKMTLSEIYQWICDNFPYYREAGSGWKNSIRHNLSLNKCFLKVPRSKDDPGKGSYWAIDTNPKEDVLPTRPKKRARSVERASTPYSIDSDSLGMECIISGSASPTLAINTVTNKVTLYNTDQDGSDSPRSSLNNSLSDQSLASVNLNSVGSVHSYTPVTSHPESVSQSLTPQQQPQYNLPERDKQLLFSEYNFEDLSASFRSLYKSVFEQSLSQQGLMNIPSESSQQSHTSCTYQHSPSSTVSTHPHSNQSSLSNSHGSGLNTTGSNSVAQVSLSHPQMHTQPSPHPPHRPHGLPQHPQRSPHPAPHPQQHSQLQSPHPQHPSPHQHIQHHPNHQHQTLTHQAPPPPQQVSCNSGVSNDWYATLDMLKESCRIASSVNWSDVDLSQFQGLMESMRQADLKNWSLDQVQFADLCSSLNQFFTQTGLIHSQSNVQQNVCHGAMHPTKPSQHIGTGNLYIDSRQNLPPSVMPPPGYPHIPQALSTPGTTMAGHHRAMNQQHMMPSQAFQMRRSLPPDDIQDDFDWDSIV
Sequence of UniProt Q9UBQ6 (Q9UBQ6 whole entry, looked up): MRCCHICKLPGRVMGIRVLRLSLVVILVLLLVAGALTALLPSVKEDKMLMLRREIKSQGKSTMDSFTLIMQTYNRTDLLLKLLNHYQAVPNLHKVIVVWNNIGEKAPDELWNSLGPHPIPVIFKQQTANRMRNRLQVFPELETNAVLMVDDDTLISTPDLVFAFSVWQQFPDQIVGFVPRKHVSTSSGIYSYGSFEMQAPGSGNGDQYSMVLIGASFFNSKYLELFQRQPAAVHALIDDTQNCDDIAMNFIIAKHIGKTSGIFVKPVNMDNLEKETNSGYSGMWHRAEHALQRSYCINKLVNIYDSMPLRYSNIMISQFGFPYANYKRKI

Target	log2 fold change (alvocidib)	log2 fold change (Tubastatin A)	log2 fold change [1]	log2 fold change (defactinib)	log2 fold change [2]	log2 fold change (encorafenib)	log2 fold change [3]	log2 fold change (alisertib)	log2 fold change [4]	log2 fold change (gefitinib)	log2 fold change (lapatinib)	log2 fold change (pictilisib)	log2 fold change (crizotinib)	log2 fold change [5]	log2 fold change (duvelisib)	log2 fold change (gandotinib)	log2 fold change (tozasertib)	log2 fold change (doramapimod)	log2 fold change (bafetinib)	log2 fold change [6]
EEF1A1P5 (UniProt Q5VTE0)	-0.022	-0.065	-0.021	-0.015	-0.218	-0.027	0.127	0.023	0.009	0	-0.006	0.027	-0.026	-0.114	-0.098	0.044	-0.001	0.011	-0.017	0.117
FARSB (UniProt Q9NSD9)	0.003	-0.056	-0.012	-0.014	-0.012	-0.029	0.067	0.002	0.005	-0.013	0.003	-0.014	-0.033	0.007	0.021	-0.053	-0.014	0.033	-0.005	-0.001
ERLIN1 (UniProt O75477)	0.006	-0.058	-0.001	-0.024	-0.066	0.086	-0.216 (active)	-0.007	-0.028	0.035	-0.041	-0.01	0.032	-0.094	-0.011	0.033	0.019	0.048	-0.027	0.03
FAM118B (UniProt Q9BPY3)	-0.023	-0.058	-0.002	0.037	-0.009	0.026	-0.048	-0.011	-0.043	0.016	0.022	-0.013	-0.093	-0.022	0.045	-0.044	-0.008	0.048	0.008	0.037
FLAD1 (UniProt Q8NFF5)	0.035	-0.214	0.039	-0.008	-0.013	0.031	0.137	-0.025	-0.013	-0.042	0.007	0.002	-0.024	0.021	0.05	0.044	-0.052	-0.02	-0.052	-0.05
DVL2 (UniProt O14641)	0.002	-0.079	-0.039	0.028	-0.027	-0.018	-0.036	0.003	-0.069	0.006	0.096	-0.037	-0.056	0.026	0	-0.107	-0.039	0.106	-0.232	0.054
GATAD2A isoform 3 (UniProt Q86YP4)	-0.028	-0.045	0.015	0	0.025	0.005	0.072	0.006	0.01	-0.023	-0.012	-0.031	-0.011	-0.031	-0.037	0.016	-0.009	0.026	0.001	0.061
FADS3 (UniProt Q9Y5Q0)	-0.051	0.1	-0.047	0.198	-0.08	0.097	0.096	0	0	0.063	0.13	-0.014	-0.065	-0.322	-0.09	0	0.079	-0.001	-0.131	-0.309
ERI1 (UniProt Q8IV48)	0.008	0	0.026	0.004	-0.021	0.025	0.118	-0.015	-0.02	-0.007	0.037	-0.079	-0.017	0.047	-0.022	-0.123	-0.015	0.015	0.04	-0.051
ECH1 (UniProt Q13011)	0.017	0.309 (active)	-0.028	0.004	-0.004	-0.033	-0.024	-0.01	0.047	-0.001	-0.035	-0.008	-0.03	-0.089	0.016	0.005	0.178	-0.008	0.091	0.028
FOXJ3 (UniProt Q9UPW0)	-0.009	-0.03	-0.031	0.014	0.033	0.055	-0.137	-0.028	0	0.054	0.039	-0.049	-0.053	0.101	0.035	-0.042	0.021	0	-0.139	-0.003
FIG4 (UniProt Q92562)	-0.106	0.012	-0.004	-0.039	-0.016	0.064	0.037	-0.145	0.079	0.148	-0.065	0.12	-0.016	0.039	-0.023	-0.099	-0.112	-0.067	-0.09	0.058
FAM98A (UniProt Q8NCA5)	0.042	-0.04	0.028	0.01	0.086	-0.004	0.025	-0.028	-0.014	0.037	0.001	-0.024	0.007	0.074	-0.024	-0.059	0.023	-0.015	0.012	0
GALK1 isoform 2 (UniProt P51570)	0.035	-0.132	-0.005	-0.002	0	0.02	-0.171	0.054	-0.016	0.034	-0.002	-0.02	-0.015	0.092	-0.028	-0.098	0.03	0.039	-0.007	-0.013
EXTL2 (UniProt Q9UBQ6)	-0.016	0	0.009	0.037	0.104	0.168	-0.048	-0.021	-0.005	-0.111	-0.071	-0.282	0.032	-0.138	-0.001	0.106	0.028	0.058	-0.02	-0.006
DYNC1I2 isoform 5 (UniProt Q13409)	0.002	0.007	-0.021	-0.011	0.012	-0.007	-0.012	-0.011	0.004	0.006	-0.003	-0.017	-0.003	-0.004	-0.002	0.009	0.012	0.006	0.03	-0.003
